Source: PubChem BioAssay (National Center for Advancing Translational Sciences (NCATS))
Hits are enriched below; roughly 5.9% of the tested compounds scored in any of these assays.
RORgamma inh = ROR gamma (mouse) transcription inhibition; P51450; Drosophila S2 Gal4-RORgamma UAS-luciferase reporter, 20 h; Potency, µM (series often up to 53.6 µM), inactives show at the top dose activity change, negative = inhibition, actives largely listed as inhibitors; 310,000 tested, 5.4% active; note: % is set by controls: 0 for no effect and ±100 for the full control effect; nearly all actives have a fitted effect of over 60% in size
Target sequence (P51450 whole entry, looked up, the tested form may be a part): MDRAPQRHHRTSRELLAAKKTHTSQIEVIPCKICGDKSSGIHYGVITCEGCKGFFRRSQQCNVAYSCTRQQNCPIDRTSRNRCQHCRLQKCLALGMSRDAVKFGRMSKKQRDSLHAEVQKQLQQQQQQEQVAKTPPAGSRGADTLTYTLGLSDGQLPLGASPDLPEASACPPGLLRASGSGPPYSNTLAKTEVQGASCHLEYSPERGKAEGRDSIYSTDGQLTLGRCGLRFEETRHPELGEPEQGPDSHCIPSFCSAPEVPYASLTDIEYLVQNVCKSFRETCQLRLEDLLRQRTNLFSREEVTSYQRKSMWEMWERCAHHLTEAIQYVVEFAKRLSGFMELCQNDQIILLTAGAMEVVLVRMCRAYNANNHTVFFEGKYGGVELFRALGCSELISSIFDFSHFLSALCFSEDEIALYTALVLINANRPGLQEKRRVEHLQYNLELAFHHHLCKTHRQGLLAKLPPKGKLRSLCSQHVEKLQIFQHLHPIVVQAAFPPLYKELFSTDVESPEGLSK
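In this cell-based reporter format, copper sulfate (700 uM final) drives Gal4–ROR gamma fusion expression from a metallothionein promoter in Drosophila Schneider cells; compounds preincubated 1 hr, reporter read after 20 hr at ambient temperature.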
GLP-1R agonist = GLP-1 receptor (human) agonism. HEK293 GLP-1R CRE-luciferase, luminescence, 4-6 h; cells express a hypersensitive GLP-1R form. Potency, µM (doses to about 45.6 µM), for inactives: at the top dose activation, most hits filed as activators. 380,000 tested, 0.007% active. AID 624172; note: % of control where 0% means no effect
VP16 counter = Gal4-VP16 reporter inhibition counter-screen; Drosophila S2 Gal4-VP16 UAS-luciferase, luminescence, 20 h; Potency, µM (series often up to 53.6 µM), inactives show top-dose activity, negative = inhibition, usual class: inhibitors; AID 2546; 310,000 tested, 3.5% active;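 note: Gal4-VP16 expression switched on by copper sulfate through the metallothionein promoter; % is set by controls: 0 for no effect and ±100 for the full control effect; nearly all actives have a fitted effect of over 50% in size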
GLP1R inv ag = GLP-1 receptor (human) inverse agonism; HEK293 GLP-1R CRE-luciferase, luminescence, 24 h; GLP-1R form is constitutively active; P43220; AID 624417; Potency, µM (top dose mostly 38.3 µM), inactives show at the top dose activity change, negative = inhibition, hits mostly inhibitors; 410,000 tested, 1.6% active; note: % is set by controls: 0 for no effect and ±100 for the full control effect; nearly all actives have a fitted effect of over 55% in size
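GLP-1R inverse agonism mode: basal reporter luminescence in engineered HEK293 cells measured after one day of compound exposure at 37 deg C, with a 12 min room-temperature detection step.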
GLP1R cytotox = cytotoxic in the GLP-1 receptor inverse agonist counter-screen | HEK293 cAMP-luciferase reporter cells, luminescence, 24 h | Potency, µM (doses to about 38.3 µM), inactives show at the top dose activity change, negative = inhibition, actives largely listed as inhibitors | 410,000 tested, 0.13% active;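 note: loss of luciferase light is scored as toxicity; % is set by controls: 0 for no effect and ±100 for the full control effect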
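1536-well qHTS counterscreen of the MLSMR; 200 cells/uL, 12 h pre-incubation, 23 nL cpd, 24 h at 37 deg C 5% CO2, luciferase detection reagent, 12 min RT, luminescence. Inhibition = undesired.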
* marks the source's active call; other numbers are inactive results; i = inactive; ? = inconclusive; . = not tested or not shown; [ ] = another dose, or the depositor's remark. Calls come from the whole dose curve; as a rule, active = well fitted curve in the direction sought with a large enough effect; inconclusive = small, poorly fitted or top-dose-only effect, or another doubt; inactive = no such curve, though single readings can be large; an effect the other way counts as inactive or inconclusive. Potency is the fitted concentration of half-maximal effect.

SMILES | RORgamma inh | GLP-1R agonist | VP16 counter | GLP1R inv ag | GLP1R cytotox
CCc1ccc(S(=O)(=O)Nc2cc(SCC(=O)O)c(O)c3ccccc23)cc1 | -38% | 2% | ? | -2% | 1%
CCc1nnc2c(N(C)S(=O)(=O)c3ccc(C)cc3)nc3ccccc3n12 | -9% | 0% | 17% | 24% | 2%
Cc1cccc(NC(c2ccc(O)cc2)c2ccc3ccc(C)nc3c2O)n1 (centres undefined) | 10µM* | 9% | -4% | -2% | 2%
CO[C@H]1COC(=O)[C@H]2CCCN2C(=O)C/C=C\[C@@H](C)[C@H](OC)COC(=O)[C@@H](OCc2ccccc2)/C=C\[C@@H]1C | 2%[10 µM] | . | -4%[10 µM] | . | .
OC1CCN(Cc2ccc(OCc3ccccc3)cc2)CC1 | 10µM* | -2% | ? | ? | -7%
NC(=O)c1c(NC(=O)c2nc(SCc3ccccc3F)ncc2Cl)sc2c1CCCC2 | . | . | . | 8% | -12%
Cc1cccc(Cn2c(COc3ccc(Cl)cc3)nc3ccccc32)c1 | . | . | . | -4% | 39%
CCOc1ccc(Oc2ccc(Cl)cc2NC(=O)C2=COCCO2)cc1 | . | 14% | . | 10µM* | 12%
COc1ccc(CN2CCN(CCCCOc3ccc(Cl)cc3)CC2)c(OC)c1OC | 8% | 3% | 6% | 7.9µM* | -25%
Cc1cc(C)nc(NC(=S)Nc2ccc(Br)cc2Cl)c1 | 0.56µM* | 1% | ? | 11% | 0%
COC(=O)[C@H]1C[C@@H]2CC[C@@H](O)C[C@@H]2N1Cc1c(F)cccc1Cl | -8% | . | -1% | . | .
CN(Cc1ccccc1)C(=O)[C@H](Cc1ccc2ccccc2c1)NC(=O)[C@@H]1C[C@@H](O)CN1C(=O)c1cn(C)c2ccccc12 | 32% | . | -6% | . | .
C=C(Nc1ccc(OC)cc1)C(=O)OC | -12% | . | -16% | . | .
CCCOc1ccc(C(=O)Nc2nc(C)c(Cc3ccc4c(c3)OCO4)s2)cc1 | ? | -1% | ? | ? | ?
Cc1ccc(C(=S)NCS(=O)(=O)c2ccc(C)cc2)cc1 | 2.8µM* | 1% | 8.9µM* | 0% | ?
Cc1nc(C)c(-c2ccc(SCC(=O)Nc3ccc(Cl)c(Cl)c3)nn2)s1 | . | . | . | 16% | 2%
O=C(Nc1ccc2ccccc2c1)C(C1CC1)n1c(=O)c(-c2cc3ccccc3[nH]2)nc2ccccc21 (centres undefined) | . | . | . | 5µM* | i
CC(C1CCCC(=O)C1)[N+](=O)[O-] (centres undefined) | 16% | . | 1% | . | .
CCOc1ccc(NC(=O)c2oc3ccccc3c2NC(=O)C(C)Oc2ccccc2)cc1 (centres undefined) | . | 0% | . | ? | 2%
COc1ccc(C2=NN(c3ccc(C=O)cc3)C(c3ccccc3)C2)cc1 (centres undefined) | 12% | 8% | 0% | 10µM* | 408%
Cc1ccc(-n2nc(C(=O)N(C)c3ccc(C)c(C)c3)c3c4ccccc4n(C)c3c2=O)cc1 | . | . | . | 0% | 21%
Cc1cccc(Cn2c(Cc3ccccc3)nc3ccccc32)c1 | 3.2µM* | 15% | 4.5µM* | ? | 29%
C/C(=N\NC(=S)NC1CCCCC1)c1c(F)cccc1F | 0.63µM* | 18% | 2.8µM* | 4µM* | ?
CC(=O)OCCN(C)c1cc(SC(C)C)c2nonc2c1[N+](=O)[O-] | ? | 3% | 29% | 4%[0.307 µM] | -9%[0.307 µM]
COc1ccc(-c2nc(CS(=O)CC(=O)NCCc3ccccc3)c(C)o2)cc1OC (centres undefined) | . | . | . | 44% | 4%
SMILES | RORgamma inh | GLP-1R agonist | VP16 counter | GLP1R inv ag | GLP1R cytotox
Cc1ccc(NC(=S)Nc2ccc3cn[nH]c3c2)c(C)c1 | ? | 7% | -10% | 4% | -1%
C/C(CC(=O)NC(C)(C)C)=N\NC(N)=S | 11µM* | 0% | ? | ? | ?
CSCC[C@H](NC(=O)[C@H](CC(C)C)N(C)C(=O)[C@@H]1CCCN1C(=O)[C@H](Cc1ccccc1)NC(=O)[C@H](Cc1ccccc1)NC(=O)CCC(C)N)C(=O)O (some centres undefined) | -3% | . | -8% | . | .
Cc1nn(C)c(Nc2ccc(Br)cc2)c1Br | ? | 9% | 11µM* | ? | -19%
COc1cccc(/C=N/NC(=S)NCCc2ccccc2)c1OC | 11µM* | 25% | ? | 2% | -14%
COc1ccccc1N=CC=C1OC(C)(C)C(C)(C)O1 | 14% | 0% | -1% | 2.2µM* | 16%
COc1ccc2c(c1)O[C@@H](c1cccc(C(F)(F)F)c1)[C@H](OC(=O)NCc1ccco1)C2=O | -2% | . | -3% | . | .
S=C(NCc1ccco1)Nc1cc(Cl)c(Cl)cc1Cl | ? | -17% | ? | ? | -29%
Cc1ccc(-n2c(SCC(=O)Nc3c(C)cccc3C)nc(O)c(C)c2=O)cc1 | . | . | . | 10% | 6%
CCOC(=O)Cc1csc(NC(=O)NC2(C(F)(F)F)Oc3ccc(Cl)cc3O2)n1 (centres undefined) | -5% | -25% | ? | 36% | -12%
S=C1NCN(Cc2ccco2)CN1c1cccc2ccccc12 | 5µM* | -3% | ? | -18% | -5%
CCOc1ccc(C(=O)NC(=S)NCc2cccnc2)cc1 | ? | 3% | -22% | 5% | -4%
COc1ccc(-n2c(-c3ccc(Cl)cc3)c[nH]c2=S)cc1 | 0.45µM* | 13% | 2.8µM* | -19% | -8%
Cc1cccc(NC(=O)NC(C)CCc2ccccc2)c1 (centres undefined) | 13% | 12% | 1% | 10µM* | -13%
COc1cc(OC)cc(C(=O)NC2CCCN(Cc3ccc(Cl)cc3)C2)c1 (centres undefined) | 35% | 9% | -8% | 11µM* | -20%
CCOc1ccc(Cl)cc1/C=N/NC(=O)c1ccccc1 | 28% | -1% | -15% | 6% | 3%
CN(Cc1ccccc1)C(=O)[C@H](Cc1ccc2ccccc2c1)NC(=O)[C@@H]1CCCN1C(=O)Nc1ccccc1[N+](=O)[O-] | 25% | . | 3% | . | .
O=C1[C@H]2[C@H]3[C@H](O)[C@H](O)C/C(=N/OC[C@@H](O)COCc4ccco4)[C@@H]3CC[C@@H]2C(=O)N1C1CCCCC1 | 5%[10 µM] | . | 1%[10 µM] | . | .
CCC(=O)N1c2ccccc2CC1C(=O)NCCc1ccccc1Cl (centres undefined) | . | . | . | 15% | 0%
CCC(C)Nc1c2c(nc3c(-c4ccccc4)c(C)nn13)CCC2 (centres undefined) | 10µM* | 10% | -12% | 0% | 5%
NNC(=S)Nc1c(Br)cc(F)cc1Br | 6.3µM* | 1% | ? | -17% | 0%
Brc1ccc(/C=N/Nc2nncc(-c3ccccc3)n2)o1 | 3.5µM* | . | -6% | . | .
